About 79,000 compounds went through this panel and 15% of them were active in at least one assay; those are over-represented in the sample as a whole. The source made the active and inactive calls. Rule as the data show it: active = growth inhibition above about 70%; inactive = the rest.
Assay: NCI Yeast Anticancer Drug Screen. Data for the cln2 rad14 strain (AID 165);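 also: 0% = growth equal to vehicle treated cultures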
Conditions: S. cerevisiae cln2 rad14 strain, stronger effect = higher value
Protocol: Growth inhibition of yeast strains with defined genetic alterations is measured as a screen for potential anti-cancer activity. Selected strains with alterations in DNA damage repair or cell cycle control were exposed to compounds and growth inhibition was measured relative to vehicle treated controls. The strain used in this assay is cln2 rad14

[1] = at 5.0 µM (retest, dose inferred, filed as 0.5)
[2] = at 50.0 µM (retest, dose inferred, filed as 5.0)

SMILES	growth inhibition [1]	growth inhibition [2]	growth inhibition (at 50.0 µM)
CC(C)OC(=O)c1ccc(CCc2cc(O)c(Br)cc2O)cc1	1% (inactive)	96% (active)	91.8% (active)
CCCCCOC(=S)SC(=O)OCC	9% (inactive)	53% (inactive)	64.8% (inactive)
Cc1ccc(NC(c2ccccc2)c2ccc3cccnc3c2O)cc1 (configuration not stated)	48% (inactive)	45% (inactive)	59.9% (inactive)
CC[N+](CC)(CC)c1ccccc1	20% (inactive)	33% (inactive)	24.1% (inactive)
Cc1ccc(Cl)cc1NC(=O)OCCN(C)C(=O)Nc1cc(Cl)ccc1C	17% (inactive)	75% (active)	85.1% (active)
O=C(NCCCNCCN1C(=O)c2cccc3cc([N+](=O)[O-])cc(c23)C1=O)c1cc(-c2ccccc2)nc2ccccc12	33% (inactive)	78% (active)	93.6% (active)
Cc1cc2cc3cc(C)c(N)cc3nc2cc1N	34% (inactive)	98% (active)	46.8% (inactive)
Oc1ccc(O)c(Cc2ccccc2)c1	-25% (inactive)	47% (inactive)	97.4% (active)
O=C1C=C(Cl)C(=O)N1c1cccc(Cl)c1	3% (inactive)	98% (active)	99.4% (active)
CCOC(=O)c1ccc(NC(=O)O/N=C(/Cl)C(C)C)cc1	17% (inactive)	87% (active)	63.4% (inactive)
Cc1cc2c(cc1C)[n+]([O-])c(-c1nc3ccccc3s1)c(N)[n+]2[O-]	2% (inactive)	41% (inactive)	81.5% (active)
O=C(Nc1ccc(Cl)cc1)Nc1nnc2nc(C(C(=O)c3cccc([N+](=O)[O-])c3Cl)c3nc4nnc(NC(=O)Nc5ccc(Cl)cc5)n4[nH]c3=O)c(=O)[nH]n12	-8% (inactive)	14% (inactive)	99.2% (active)
Cc1cc(O)c(C(C)C)cc1C1(c2cc(C(C)C)c(O)cc2C)OC(=O)c2ccccc21	51% (inactive)	97% (active)	97% (active)
O=[N+]([O-])c1cc(S(=O)(=O)Nc2ccccc2)ccc1Nc1ccccc1	68% (inactive)	91% (active)	80.2% (active)
